# Laboratory results: PubChem BioAssay (NCATS)
# Results filed as inconclusive are left out. Entries that show only a call come without a potency. Active and inactive are the calls of the source. Unless noted, the call rests on the fitted dose curve; in most records, active means well fitted curve in the direction sought with a large enough effect; inconclusive means small, poorly fitted or top-dose-only effect, or another doubt; inactive means no such curve, though single readings can be large; an effect the other way counts as inactive or inconclusive.
# What was measured:
# [1] = qHTS assay for small molecule agonists of the antioxidant response element (ARE) signaling pathway measured by Nrf2-dependant transcriptional activity (AID 720636; active means well fitted curve in the direction sought with a large enough effect in the repeat runs; an effect the other way counts as inactive or inconclusive;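 further: HepG2 cells with an ARE-driven luciferase reporter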)
# How it was run: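 First, ARE-luc HepG2 cells attached for 6 hr at 37 C in 1% dialyzed FBS medium. Next, compound or DMSO was added and incubated 16 hr. Finally, ONE-Glo reagent was added and luminescence measured after 30 min.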
# [2] = biological target: Cytochrome P450 2C19 (Homo sapiens) (UniProt P33261); assay: qHTS Assay for Inhibitors and Substrates of Cytochrome P450 2C19 (AID 899); further: nearly all actives have a fitted effect of over 60% in size; further: potency means the concentration at half of the fitted maximal effect
# Chain of Cytochrome P450 2C19 (Homo sapiens) (P33261 whole entry, looked up): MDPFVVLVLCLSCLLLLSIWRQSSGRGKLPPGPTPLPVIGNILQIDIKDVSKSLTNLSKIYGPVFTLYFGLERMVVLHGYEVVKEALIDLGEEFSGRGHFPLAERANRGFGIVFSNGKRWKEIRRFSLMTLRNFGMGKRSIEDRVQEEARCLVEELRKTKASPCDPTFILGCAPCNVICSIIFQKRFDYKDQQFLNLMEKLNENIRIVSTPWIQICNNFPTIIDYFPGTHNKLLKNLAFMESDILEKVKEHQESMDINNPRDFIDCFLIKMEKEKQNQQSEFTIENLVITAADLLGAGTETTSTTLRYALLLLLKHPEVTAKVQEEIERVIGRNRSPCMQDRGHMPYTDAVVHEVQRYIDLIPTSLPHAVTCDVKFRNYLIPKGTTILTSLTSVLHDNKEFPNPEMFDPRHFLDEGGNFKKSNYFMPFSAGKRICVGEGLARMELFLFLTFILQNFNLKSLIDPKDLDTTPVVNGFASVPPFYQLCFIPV
# How it was run: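 5 nM human CYP2C19 with 10uM Luciferin-H EGE (at KM) in 50mM KPO4, compound preincubated 10 min at 37C, then NADPH regeneration for 60 min at 37C. Luciferin read by luminescence after detection reagent; normalized to 57uM ketoconazole as full inhibition.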
# [3] = biological target: Phospholipid hydroperoxide glutathione peroxidase GPX4 (Homo sapiens) (UniProt P36969); assay: Primary qHTS Assay for Inhibitors of Recombinant Selenoprotein Glutathione Peroxidase 4 (GPX4) (AID 1845192); conditions: outcome: dose series up to 50 µM unless noted; further: series mostly up to about 50 µM; nearly all actives have a fitted effect of over 65% in size
# Chain of Phospholipid hydroperoxide glutathione peroxidase GPX4 (Homo sapiens) (P36969 whole entry, looked up): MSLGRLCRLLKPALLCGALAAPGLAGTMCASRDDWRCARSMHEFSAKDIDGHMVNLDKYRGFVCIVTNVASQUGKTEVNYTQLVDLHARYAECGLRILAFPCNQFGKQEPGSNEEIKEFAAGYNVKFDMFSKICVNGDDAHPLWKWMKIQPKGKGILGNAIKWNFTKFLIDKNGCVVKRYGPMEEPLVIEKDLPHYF
# How it was run: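 Steps: GPX4 plus compound, 30 min RT; add GR/GSH/NADPH master mix; start with cumene hydroperoxide; read 340/450 nm fluorescence at 0 and 15 min. Finals were 200 nM GPX4, 1 mM GSH, 0.5 mM CHP, 0.5 mM NADPH, 100 nM GR.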
# [4] = Confirmation and Secondary Assay for Modulators of Hemoglobin Beta Chain Splicing at IVS2 654 locus (AID 910);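 further: HeLa cells stably carrying EGFP split by mutant beta-globin IVS2-654 intron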
# How it was run: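 HeLa cells stably expressing EGFP interrupted by β-globin IVS2-654 intron, seeded overnight in Opti-MEM/2% FCS, then treated 2 days at 37 °C. Restored splicing read as total peak GFP intensity per well by laser scanning cytometry (488 nm excitation, 500–520 nm emission); 500 nM antisense PNA as control.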
# [5] = Confirmation and Secondary Assay for Modulators of Hemoglobin Beta Chain Splicing at IVS2 705 locus (AID 930);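 further: HeLa cells stably expressing the EGFP-705 splicing reporter; GFP fluorescence per well restored by corrected splicing of the IVS2-705 intron in EGFP; series mostly up to about 46 µM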
# How it was run: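 Splice-correction reporter: EGFP cDNA split by beta-globin intron 2 bearing the 705 mutation, stably in HeLa. Compound incubation 2 days, 37C; fluorescent objects 5-250 µm summed per well.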
# [6] = biological target: Rap guanine nucleotide exchange factor 3 (Homo sapiens) (UniProt O95398); assay: Confirmatory qHTS for antagonist of cAMP-regulated guanine nucleotide exchange factor 3 (EPAC1) (AID 1645880); further: nearly all actives have a fitted effect of over 55% in size
# Chain of Rap guanine nucleotide exchange factor 3 (Homo sapiens) (O95398 whole entry, looked up): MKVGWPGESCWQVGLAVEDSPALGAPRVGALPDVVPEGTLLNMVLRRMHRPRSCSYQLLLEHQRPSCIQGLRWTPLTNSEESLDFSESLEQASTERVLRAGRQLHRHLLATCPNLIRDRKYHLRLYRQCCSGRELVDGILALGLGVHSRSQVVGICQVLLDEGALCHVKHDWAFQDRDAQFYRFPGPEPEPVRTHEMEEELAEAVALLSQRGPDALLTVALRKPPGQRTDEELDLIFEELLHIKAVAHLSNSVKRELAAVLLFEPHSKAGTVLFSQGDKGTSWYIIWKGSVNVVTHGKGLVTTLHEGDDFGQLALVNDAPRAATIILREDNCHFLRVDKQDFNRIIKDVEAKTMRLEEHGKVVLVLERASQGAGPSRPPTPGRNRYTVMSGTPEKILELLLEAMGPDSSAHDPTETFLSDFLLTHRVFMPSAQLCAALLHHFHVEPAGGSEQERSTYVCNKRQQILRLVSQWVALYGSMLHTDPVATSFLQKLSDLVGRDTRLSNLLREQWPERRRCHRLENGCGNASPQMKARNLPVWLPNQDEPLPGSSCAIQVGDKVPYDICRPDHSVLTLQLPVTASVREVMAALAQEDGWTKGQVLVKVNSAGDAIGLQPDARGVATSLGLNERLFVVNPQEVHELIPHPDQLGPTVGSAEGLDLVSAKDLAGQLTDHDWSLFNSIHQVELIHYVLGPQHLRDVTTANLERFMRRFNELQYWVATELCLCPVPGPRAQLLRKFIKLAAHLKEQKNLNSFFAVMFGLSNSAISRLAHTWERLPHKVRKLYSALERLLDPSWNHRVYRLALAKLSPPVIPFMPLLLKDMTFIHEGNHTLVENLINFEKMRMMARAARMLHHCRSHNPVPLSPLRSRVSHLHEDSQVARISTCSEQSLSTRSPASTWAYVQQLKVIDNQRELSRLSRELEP
# How it was run: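 Released BODIPY-GDP fluoresces less than Rap1-bound BODIPY-GDP; the signal is followed at 480/540 nm at 5-min intervals over 30 min, after 5 min at room temperature. Reactions contain 100 nM EPAC1, 250 nM RAP1B-BODIPY-GDP and 50 uM GDP; results are normalized to ATA and DMSO.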
# [7] = biological target: Rap guanine nucleotide exchange factor 3 (Homo sapiens) (UniProt O95398); assay: Confirmatory qHTS for agonist of cAMP-regulated guanine nucleotide exchange factor 3 (EPAC1) (AID 1645881);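 further: EPAC1 catalysed release of BODIPY-GDP from Rap1B seen as fluorescence loss; nearly all actives have a fitted effect of over 75% in size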
# [8] = biological target: Rap guanine nucleotide exchange factor 4 (Homo sapiens) (UniProt Q8WZA2); assay: Confirmatory qHTS for agonist of cAMP-regulated guanine nucleotide exchange factor 4 (EPAC2) (AID 1645884);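 further: nucleotide exchange releases bodipy-GDP from Rap1 and this lowers its fluorescence; nearly all actives have a fitted effect of over 65% in size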
# Chain of Rap guanine nucleotide exchange factor 4 (Homo sapiens) (Q8WZA2 whole entry, looked up): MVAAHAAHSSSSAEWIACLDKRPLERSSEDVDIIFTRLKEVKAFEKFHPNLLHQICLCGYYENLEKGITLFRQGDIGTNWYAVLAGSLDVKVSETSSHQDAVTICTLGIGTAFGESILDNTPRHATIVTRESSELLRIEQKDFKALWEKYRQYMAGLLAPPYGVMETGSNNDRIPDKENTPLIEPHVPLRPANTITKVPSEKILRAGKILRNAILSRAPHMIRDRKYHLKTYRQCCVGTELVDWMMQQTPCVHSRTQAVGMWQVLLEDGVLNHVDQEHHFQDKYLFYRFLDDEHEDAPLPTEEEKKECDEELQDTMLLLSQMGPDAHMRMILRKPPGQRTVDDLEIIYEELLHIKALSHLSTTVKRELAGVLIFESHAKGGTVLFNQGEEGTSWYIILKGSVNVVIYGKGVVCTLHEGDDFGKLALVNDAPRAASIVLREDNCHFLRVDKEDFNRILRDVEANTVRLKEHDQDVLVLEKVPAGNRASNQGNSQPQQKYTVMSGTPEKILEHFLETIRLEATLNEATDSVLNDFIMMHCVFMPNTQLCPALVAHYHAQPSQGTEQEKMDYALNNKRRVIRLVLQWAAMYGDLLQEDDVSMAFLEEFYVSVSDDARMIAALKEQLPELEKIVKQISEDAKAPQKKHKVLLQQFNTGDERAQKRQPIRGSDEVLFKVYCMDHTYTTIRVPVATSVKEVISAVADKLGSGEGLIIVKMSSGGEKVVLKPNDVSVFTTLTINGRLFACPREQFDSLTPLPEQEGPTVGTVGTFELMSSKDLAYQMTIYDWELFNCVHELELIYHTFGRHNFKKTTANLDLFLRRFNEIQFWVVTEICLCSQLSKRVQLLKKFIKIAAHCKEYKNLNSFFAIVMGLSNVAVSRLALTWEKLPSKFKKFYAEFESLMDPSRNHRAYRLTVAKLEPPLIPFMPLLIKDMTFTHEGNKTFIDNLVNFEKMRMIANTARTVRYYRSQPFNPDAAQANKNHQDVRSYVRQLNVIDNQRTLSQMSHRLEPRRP
# [9] = biological target: Rap guanine nucleotide exchange factor 4 (Homo sapiens) (UniProt Q8WZA2); assay: Confirmatory qHTS for antagonist of cAMP-regulated guanine nucleotide exchange factor 4 (EPAC2) (AID 1645885); further: nearly all actives have a fitted effect of over 25% in size
# [10] = biological target: Rap guanine nucleotide exchange factor 3 (Homo sapiens) (UniProt O95398); assay: Counterscreen qHTS for antagonist of cAMP-regulated guanine nucleotide exchange factor 3 (EPAC1) (AID 1645888)
# How it was run: (§1)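 Rap1B–BODIPY-GDP (250 nM) with 50 uM GDP; compounds pin-transferred to 9.74 nM–152 uM final (activator) or from 7.32 nM upwards (inhibitor). Fluorescence Ex/Em 480/540 nm read at 5 and 30 min, then after adding cAMP or buffer, at room temperature.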
# [11] = biological target: Rap guanine nucleotide exchange factor 3 (Homo sapiens) (UniProt O95398); assay: Counterscreen qHTS for agonist of cAMP-regulated guanine nucleotide exchange factor 3 (EPAC1) (AID 1645889); further: nearly all actives have a fitted effect of over 40% in size
# How it was run: as §1
# [12] = biological target: Cytochrome P450 2C9 (Homo sapiens) (UniProt P11712); assay: qHTS Assay for Inhibitors and Substrates of Cytochrome P450 2C9 (AID 883); further: potency means the concentration at half of the fitted maximal effect; nearly all actives have a fitted effect of over 60% in size
# Chain of Cytochrome P450 2C9 (Homo sapiens) (P11712 whole entry, looked up): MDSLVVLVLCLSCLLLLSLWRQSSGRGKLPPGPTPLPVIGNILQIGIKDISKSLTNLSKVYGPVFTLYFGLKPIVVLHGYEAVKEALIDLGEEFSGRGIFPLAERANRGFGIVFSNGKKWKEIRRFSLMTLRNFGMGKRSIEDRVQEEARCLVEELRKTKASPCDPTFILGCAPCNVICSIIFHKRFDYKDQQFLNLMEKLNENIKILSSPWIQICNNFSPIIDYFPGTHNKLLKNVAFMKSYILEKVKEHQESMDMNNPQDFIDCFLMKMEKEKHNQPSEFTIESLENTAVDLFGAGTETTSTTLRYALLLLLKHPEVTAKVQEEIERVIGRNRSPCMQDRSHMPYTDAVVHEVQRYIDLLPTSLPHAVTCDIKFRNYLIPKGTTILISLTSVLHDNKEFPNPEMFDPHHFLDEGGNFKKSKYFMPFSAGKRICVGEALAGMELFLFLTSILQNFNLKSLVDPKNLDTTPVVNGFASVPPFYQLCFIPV
# How it was run: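 Human CYP2C9 (10nM) with Luciferin-H at 100uM (its KM) in 25mM KPO4; compound preincubated 10 min at 37C, then NADPH regeneration for 60 min at 37C. Luciferin read by luminescence after detection reagent; normalized to 57uM sulphaphenazole as full inhibition.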
# [13] = biological target: Cytochrome P450 2D6 (Homo sapiens) (UniProt P10635); assay: qHTS Assay for Inhibitors and Substrates of Cytochrome P450 2D6 (AID 891);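 further: luciferin methyl ether substrate demethylated by CYP2D6 with NADPH regeneration; nearly all actives have a fitted effect of over 60% in size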
# Chain of Cytochrome P450 2D6 (Homo sapiens) (P10635 whole entry, looked up): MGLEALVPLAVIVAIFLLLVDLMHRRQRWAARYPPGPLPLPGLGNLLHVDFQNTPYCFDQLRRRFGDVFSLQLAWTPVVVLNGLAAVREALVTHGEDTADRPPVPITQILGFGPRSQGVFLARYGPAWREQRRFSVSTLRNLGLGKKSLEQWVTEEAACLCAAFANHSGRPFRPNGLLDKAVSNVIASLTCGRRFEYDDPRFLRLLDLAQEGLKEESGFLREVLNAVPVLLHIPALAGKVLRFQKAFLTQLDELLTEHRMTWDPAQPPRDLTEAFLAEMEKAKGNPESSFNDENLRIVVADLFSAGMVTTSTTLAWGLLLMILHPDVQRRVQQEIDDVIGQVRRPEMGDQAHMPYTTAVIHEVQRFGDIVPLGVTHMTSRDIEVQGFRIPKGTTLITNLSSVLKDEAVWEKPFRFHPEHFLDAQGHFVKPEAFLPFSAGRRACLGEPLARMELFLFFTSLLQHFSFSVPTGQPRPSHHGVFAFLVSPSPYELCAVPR
# How it was run: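 Luminescent read-out of luciferin formed by 5 nM human CYP2D6 demethylating 30 uM Luciferin-ME EGE (Km level) over 60 min at room temperature after NADPH regeneration addition. Data normalized to full inhibition by 1.43 uM quinidine.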
# [14] = biological target: Pyruvate kinase PKM (Homo sapiens) (UniProt P14618); assay: qHTS Assay for Inhibitors of Human Muscle Pyruvate Kinase (AID 958); conditions: purified human PKM enzyme activity
# Chain of Pyruvate kinase PKM (Homo sapiens) (P14618 whole entry, looked up): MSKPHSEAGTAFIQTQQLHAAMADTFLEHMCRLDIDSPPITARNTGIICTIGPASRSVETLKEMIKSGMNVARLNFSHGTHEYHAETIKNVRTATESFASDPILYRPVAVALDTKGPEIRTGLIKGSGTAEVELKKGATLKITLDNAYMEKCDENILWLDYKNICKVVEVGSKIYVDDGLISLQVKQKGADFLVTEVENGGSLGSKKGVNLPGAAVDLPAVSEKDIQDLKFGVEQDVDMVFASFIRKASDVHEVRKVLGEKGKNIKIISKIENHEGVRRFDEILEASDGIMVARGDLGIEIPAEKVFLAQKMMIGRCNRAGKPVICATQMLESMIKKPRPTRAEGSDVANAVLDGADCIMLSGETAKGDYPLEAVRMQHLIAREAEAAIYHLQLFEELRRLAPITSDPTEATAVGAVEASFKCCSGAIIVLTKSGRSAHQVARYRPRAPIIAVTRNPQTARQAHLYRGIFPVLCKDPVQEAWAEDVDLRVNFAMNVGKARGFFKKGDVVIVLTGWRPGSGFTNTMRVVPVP
# How it was run: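 Purified human PKM2 (0.1 nM) with 0.5 mM PEP (Km) and 0.1 mM ADP in 50 mM imidazole pH 7.2, KCl, MgCl2, 1 h at room temperature; ATP formed read by coupled luciferase luminescence. Normalized to no-enzyme/110 uM thiadiazolimine inhibition; 0.3 nM enzyme column for activation.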
# [15] = biological target: Pyruvate kinase (Leishmania mexicana) (UniProt Q27686); assay: qHTS Validation Assay for Activators of Leishmania Mexicana Pyruvate Kinase (AID 959)
# Chain of Pyruvate kinase (Leishmania mexicana) (Q27686 2-499 E452W): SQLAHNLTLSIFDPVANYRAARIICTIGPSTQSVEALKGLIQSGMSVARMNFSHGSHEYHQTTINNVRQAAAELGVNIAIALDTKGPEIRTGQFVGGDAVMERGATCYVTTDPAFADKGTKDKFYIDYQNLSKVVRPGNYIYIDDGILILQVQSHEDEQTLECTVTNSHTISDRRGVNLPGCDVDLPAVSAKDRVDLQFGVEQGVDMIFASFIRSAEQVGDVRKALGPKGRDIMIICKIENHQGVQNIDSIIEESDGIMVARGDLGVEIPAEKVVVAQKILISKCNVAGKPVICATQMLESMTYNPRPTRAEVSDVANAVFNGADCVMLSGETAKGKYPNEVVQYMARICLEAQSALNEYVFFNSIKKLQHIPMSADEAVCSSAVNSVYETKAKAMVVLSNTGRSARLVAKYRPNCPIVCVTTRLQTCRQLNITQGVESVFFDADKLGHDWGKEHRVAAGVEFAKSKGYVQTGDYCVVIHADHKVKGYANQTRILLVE
# How it was run: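 The enzyme is a highly purified E451W mutant of LmPYK used at 0.2 nM. It converts 0.5 mM PEP and 0.1 mM ADP over 1 h at room temperature; product ATP is quantified by luciferase luminescence relative to DMSO controls.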
# [16] = qHTS Assay for Identification of Small Molecule Antagonists for Thrombopoietin (TPO) Signaling Pathway (AID 918); conditions: TPO-dependent cell signaling reporter, antagonist mode; further: potency means the concentration at half of the fitted maximal effect; nearly all actives have a fitted effect of over 60% in size
# How it was run: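 Inhibitors of TPO signaling are sought by stimulating IL-3-starved murine Ba/F3 cells (human TPO receptor, Glycoprotein IIb-driven luciferase) with TPO at its EC50 of 26 pM alongside compound. After 24 hrs at 37 C, reporter luminescence is measured.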
structure (smiles),measurement,setting,value
N[C@H](Cc1ccc(O)c(O)c1)C(=O)O,outcome,[1],inactive
NCCC(=O)NCCc1cnc[nH]1,Potency,[2],inactive
Cc1c(C(=O)Nc2ccc(Oc3ccnc4[nH]cc(-c5ccccc5)c34)c(F)c2)c(=O)n(-c2ccc(F)cc2)n1C,Potency,[3],inactive
CN1C(=O)CCC1c1cccnc1 (stereo not drawn),outcome,[4],inactive
same,outcome,[5],inactive
CN1C2CC(OC(=O)C(CO)c3ccccc3)CC1C1OC12 (stereo not drawn),Potency,[6],inactive
same,outcome,[7],inactive
same,activation,[8],2.48% [at 17.1 µM] (inactive)
same,"activity change, negative = inhibition",[9],-4.32% [at 12.7 µM] (inactive)
same,outcome,[10],inactive
same,activation,[11],0.0134% [at 30.8 µM] (inactive)
N=C1Sc2ccccc2C2=NCCCN12,Potency,[12],0.794 µM (active)
same,Potency,[13],inactive
same,Potency,[14],7.94 µM (active)
CCSC(N)=Nc1ccc(C(F)(F)F)cc1,outcome,[15],inactive
NCCCCNS(=O)(=O)c1cccc2c(Cl)cccc12,Potency,[16],10 µM (active)
COC(=O)c1c(-c2cc(OC)c(OC)c(OC)c2)c2ccc(OCc3ccccn3)cc2c(=O)n1-c1ccc(N)cc1,Potency,[12],3.98 µM (active)
CCCC(=O)NCCc1c2n(c3ccc(OC)cc13)Cc1ccccc1-2,Potency,[12],1.26 µM (active)
same,Potency,[2],0.398 µM (active)
NC[C@@H](O)c1ccc(O)c(O)c1,outcome,[4],inactive
CC(=O)NC(c1cccs1)c1cc(Br)c2cccnc2c1O (stereo not drawn),outcome,[7],inactive
same,activation,[8],0% [at 17.1 µM] (inactive)
same,outcome,[10],inactive
